Hits are enriched below; roughly 21% of the tested compounds scored in any of these assays.
VP16 counter: counter-screen for ROR gamma inhibitors: Gal4-VP16 reporter. Drosophila S2 Gal4-VP16 UAS-luciferase, luminescence, 20 h. Potency, µM (highest dose often 53.6 µM), without a hit: top-dose activity, negative = inhibition, actives largely listed as inhibitors. 310,000 compounds, 3.5% hits. AID 2546;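 also: Gal4-VP16 expression switched on by copper sulfate through the metallothionein promoter; potency is read from the fitted curve at half-maximal effect; nearly all actives have a fitted effect of over 50% in size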
ELG1 DNA repair: ELG1-dependent DNA repair inhibition. Potency, µM (titrated, usually from 46.1 µM), inactives show top-dose activity change, negative = inhibition, usual class: inhibitors. HEK293T ELG1-luciferase reporter, luminescence, 16 h; DNA damage induced by 5-fluorouridine. AID 504467. 330,000 compounds, 2.3% hits; also: potency is read from the fitted curve at half-maximal effect; nearly all actives have a fitted effect of over 55% in size
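In this reporter screen, reduction of luminescence relative to DMSO vehicle indicated activity. Compounds and 5-fluorouridine were added together to 2,000 cells per well, incubated for 16 hr at 37 °C, then developed with ONE-Glo.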
IL-1B inflam inh: inflammasome signaling inhibition, IL-1 beta readout. activity change, % at 57.5 µM. THP-1 LPS/ATP IL-1B secretion, AlphaLISA, 16 h; stronger effect = lower value. 360,000 compounds, 4.7% hits; in the data active = activity change below about -50%; inconclusive = mostly about -30% to -49%
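Secreted IL-1B measured by AlphaLISA bead assay after 16 h compound exposure of THP-1 cells; compounds (final up to 57.5 uM) added 1 h before LPS (250 ng/mL) and ATP (1.25 mM) stimulation; lower signal means less secretion.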
RORg inh: ROR gamma (mouse) transcription inhibition. P51450. Drosophila S2 Gal4-RORgamma UAS-luciferase reporter, 20 h. Potency, µM (doses to about 53.6 µM), for inactives: at the highest dose activity change, negative = inhibition, most hits filed as inhibitors. 310,000 compounds, 5.4% hits. AID 2551; also: potency is read from the fitted curve at half-maximal effect; nearly all actives have a fitted effect of over 60% in size
Target sequence (P51450 whole entry, looked up, the tested form may be a part): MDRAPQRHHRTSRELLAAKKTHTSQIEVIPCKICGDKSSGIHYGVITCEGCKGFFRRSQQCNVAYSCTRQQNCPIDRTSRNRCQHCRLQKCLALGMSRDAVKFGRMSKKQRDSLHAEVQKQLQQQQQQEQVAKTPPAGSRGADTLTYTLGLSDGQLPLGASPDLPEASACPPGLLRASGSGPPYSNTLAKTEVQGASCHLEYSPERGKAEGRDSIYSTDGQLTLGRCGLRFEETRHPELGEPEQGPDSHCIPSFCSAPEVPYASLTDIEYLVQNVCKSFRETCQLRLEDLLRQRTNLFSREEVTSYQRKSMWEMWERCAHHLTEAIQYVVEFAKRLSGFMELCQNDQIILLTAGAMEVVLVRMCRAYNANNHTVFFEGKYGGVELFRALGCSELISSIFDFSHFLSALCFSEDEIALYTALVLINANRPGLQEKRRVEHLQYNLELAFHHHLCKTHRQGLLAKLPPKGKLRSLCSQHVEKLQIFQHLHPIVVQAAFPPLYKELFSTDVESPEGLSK
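Luminescence from a UAS-regulated Photinus luciferase reporter in stably transfected Drosophila Schneider cells is measured; decreased signal marks ROR gamma inhibition. Fusion expression is induced by 700 uM copper sulfate for 20 hr.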
DT40 TDP1 no CPT: qHTS for Inhibitors of human tyrosyl-DNA phosphodiesterase 1 (TDP1): qHTS in cells in absence of CPT | DT40 Tdp1-/- hTDP1 cells, no CPT, ATP luminescence, 48 h | Potency, µM (titrated, usually from 46.2 µM), inactives show at the top dose activity change, negative = growth inhibition, most hits filed as inhibitors | 420,000 compounds, 15% hits | AID 686978, 2013; also: potency is read from the fitted curve at half-maximal effect; nearly all actives have a fitted effect of over 55% in size
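Stably hTDP1-transfected Tdp1-null chicken DT40 cells were treated with library compounds minus camptothecin and grown for at least 48 hr at 37 °C, after which cellular ATP was quantified by luminescence.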
DT40 TDP1 CPT: growth inhibition of DT40 Tdp1-/-;hTDP1 cells with camptothecin (screen for TDP1 inhibitors). chicken DT40 Tdp1-/-;hTDP1 cells + 20 nM CPT, ATP luminescence, 48 h. Potency, µM (series often up to 46.2 µM), for the others: at the top dose activity change, negative = growth inhibition, most hits filed as inhibitors. 420,000 compounds, 12% hits. AID 686979; also: potency is read from the fitted curve at half-maximal effect; nearly all actives have a fitted effect of over 55% in size
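Chicken DT40 Tdp1-/- cells stably complemented with human TDP1 were seeded at 400 cells/well in medium containing 20 nM camptothecin, exposed to pin-transferred compounds, and grown at 37 °C for at least 48 hr. Viability was read as ATP luminescence.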
Starred values were filed as active, the others as inactive; ? = inconclusive; . = not tested or not shown; [ ] = another dose, or the depositor's remark. Unless noted, calls follow the shape of the dose curve; as a rule, active = well fitted curve in the direction sought with a large enough effect; inconclusive = small, poorly fitted or top-dose-only effect, or another doubt; inactive = no such curve, though single readings can be large; an effect the other way counts as inactive or inconclusive. % is scaled to controls: 0 for no effect and ±100 for the full control effect.

SMILES	VP16 counter	ELG1 DNA repair	IL-1B inflam inh	RORg inh	DT40 TDP1 no CPT	DT40 TDP1 CPT
CN1/C(=C/C(=O)COC(=O)C2COc3ccccc3O2)C(C)(C)c2ccccc21 (stereo not given)	.	.	10.5	.	20.6µM*	25.9µM*
CCCCNC(=O)C1(C)CCCCN1C(=O)c1cc(C#N)cs1 (stereo not given)	.	.	29.2	.	-2.8%	0.2%
COc1ccc(/C=N/NC(=O)c2ccc3c(c2)OCCO3)cc1[N+](=O)[O-]	-1.0%	13.0%	-4.4	19.9%	2.4%	2.5%
OCC(O)COc1ccc(Cl)cc1 (stereo not given)	.	.	.	.	-20.6%	-16.7%
CC(=O)OCCBr	-4.5%	.	.	-0.1%	.	.
COc1ccc(OC)c(S(=O)(=O)NCc2ccccn2)c1	-1.8%	0.2%	-1.6	?	-2.4%	-1.9%
C=COC(=O)CSc1nc(-c2cccs2)ccc1C#N	10.6%	?	34.3	-9.6%	2.8%	-22.0%
CCOC(=O)C(=O)N(C)c1c(CC)nc2c(OCc3ccccc3C)cccn12	.	.	8.8	.	-22.0%	-23.9%
COc1ccc(-c2[nH]ncc2N=Nc2ccccc2)cc1	?	?	-67.9*	-2.0%	?	?
O=C(OCc1cc(=O)oc2cc(O)ccc12)c1cc(S(=O)(=O)N2CCOCC2)ccc1F	.	?	-102.7*	.	-22.6%	-14.1%
Nc1ccn([C@@H]2O[C@H](C(=O)N3CCCN(Cc4ccccc4F)CC3)[C@@H](O)[C@H]2O)c(=O)n1	.	.	18.4	.	-20.8%	-0.9%
CC#CCN1C=C(C(=O)OCC)C(C)N(Cc2ccc(Br)cc2)S1(=O)=O (stereo not given)	.	-18.0%	-13.3	.	23.1µM*	18.4µM*
Cc1cc2c(cc1S(=O)(=O)NCCc1ccccc1)NC(=O)CO2	.	-1.4%	-20.4	.	-19.3%	-6.6%
Cc1ccc(NC(=S)NCc2ccccn2)cc1	15.8µM*	?	-10.1	3.98µM*	-18.1%	5.4%
Cc1ccc(C(=O)NNC(=O)COC(=O)COc2ccccc2C#N)cc1	.	21.2%	18.2	.	-8.6%	1.7%
Cc1ccc(NC(=O)N2CCN(c3ccccn3)CC2)cc1	-11.2%	7.3%	-5.9	?	-0.2%	-8.0%
CCc1ccc(C(=O)C(C)CN2CCCCC2)cc1 (stereo not given)	4.5%	.	.	-1.2%	?	?
N#CC1=C(N)Oc2cc(N)ccc2C1C1CCCCC1 (stereo not given)	-7.8%	-11.5%	?	-15.0%	20.6µM*	?
Cc1ccc(Cl)cc1N1CCN(C(=O)c2cn(C)c3ccc(S(=O)(=O)N4CCCCC4)cc3c2=O)CC1	.	.	.	.	6.0%	8.6%
FC(F)(F)c1ccccc1/C=N/n1c(C2CCCCC2)n[nH]c1=S	?	-1.0%	-14.2	7.94µM*	-20.8%	-22.7%
CN(CCc1ccccc1)C(=O)c1cccc(NC(=O)Cc2cccc(NC(=O)C3CCN(C(=O)C4CCCCC4)CC3)c2)c1	.	.	5.7	.	?	?
Cc1c(C(=O)NCc2ccc([N+](=O)[O-])cc2)sc(=O)n1Cc1ccc2c(c1)OCO2	.	.	-20.5	.	?	?
O=[N+]([O-])c1ccc(Oc2ccc(S(=O)(=O)Nc3ccccc3)cc2)cc1	?	4.2%	-72.2*	24.7%	10.3µM*	?
CCOc1ccccc1CNC(=O)c1cccc(NC(=O)c2nsc3ccccc23)c1	.	.	.	.	5.17µM*	5.8µM*
CC1(C(=O)NS(=O)(=O)c2ccc(Br)cc2)CCN1C(=O)CCc1cccs1 (stereo not given)	.	.	30.9	.	-2.1%	-22.0%
SMILES	VP16 counter	ELG1 DNA repair	IL-1B inflam inh	RORg inh	DT40 TDP1 no CPT	DT40 TDP1 CPT
COc1ccc(Cl)cc1S(=O)(=O)N1CCN(C(=O)c2n[nH]c(=O)c3ccccc23)CC1	.	?	28.6	.	16.4µM*	18.4µM*
COc1ccc(N2CC(C)Cn3c2nc2c3c(=O)n(Cc3ccc(C)cc3)c(=O)n2C)c(OC)c1 (stereo not given)	-11.1%	?	?	5.5%	16.4µM*	?
CC(C)Nc1nc(NCc2ccccc2)c2sccc2n1	.	.	-101.2*	.	18.4µM*	9.2µM*
Cc1ccc(NC(=O)COc2coc(CN3CCc4ccccc43)cc2=O)cc1Cl	.	13.7%	-6.0	.	14.6µM*	23.1µM*
CCOC(=O)C[C@@H]1OC[C@H](C)N1S(=O)(=O)c1ccc(C)cc1	.	.	32.2	.	?	-31.2%
COc1ccc(S(=O)(=O)CCC(=O)N2CCN(c3ccc([N+](=O)[O-])cc3)CC2)cc1	?	5.9%	?	?	3.66µM*	10.3µM*
O=C(Nc1ccc(Cl)c(S(=O)(=O)N2CCOCC2)c1)c1ccc(Cl)nc1	.	?	28.0	.	18.4µM*	?
CNC(=O)c1ccsc1NC(=O)c1ccc(S(=O)(=O)N2CCCc3ccccc32)cc1	-11.1%	?	-17.8	?	20.6µM*	20.6µM*
CC(C)c1ccc(NC(=O)c2cc(S(=O)(=O)NCCC3=CCCCC3)ccc2F)cc1	.	.	.	.	18.4µM*	18.4µM*
C=C[C@H](N)CCC(=O)O	5.1%	.	.	4.6%	-1.2%	-18.0%
CC1CCCCN1C(=O)c1cccc(NC(=O)c2ccccc2)c1 (stereo not given)	6.0%	9.9%	8.2	37.3%	-22.8%	-1.9%
c1nc(NCc2ccc3c(c2)OCO3)c2cc(-c3ccoc3)ccc2n1	.	1.64µM*	.	.	.	.
CCCc1nc2ccccc2n1CCc1ccccc1	-28.9%	-10.2%	-6.2	7.08µM*	20.6µM*	29.1µM*
CC(CCc1ccccc1)NC(=O)c1ccc(C(=O)NC(C)CCc2ccccc2)cc1 (stereo not given)	-5.2%	5.17µM*	-4.7	3.5%	?	?
CCOCCC(=O)Nc1ccc2c(c1)c(=O)n(C)n2Cc1cccc(C(F)(F)F)c1	.	.	23.2	.	-19.8%	-18.4%
CCOc1ccccc1C=C1CCc2ccccc2C1=O	.	.	-9.7	.	?	?
C=CCc1ccccc1OCC(O)CN1CCN(c2ccc(OC)cc2)CC1 (stereo not given)	-9.6%	-16.8%	-22.5	0.1%	?	16.4µM*
C#CCOCCOCCOCCNc1nc(N2CCN(C(=O)[C@H]([C@@H](C)CC)n3cc([C@@H](N)CC(C)C)nn3)CC2)nc(N2CCN(C(=O)[C@H](Cc3cc4ccccc4[nH]3)n3cc([C@@H](N)Cc4ccc(O)cc4)nn3)CC2)n1	-0.1%	-3.1%	-56.5*	-6.5%	?	?
NC(=O)[C@@H]1CSSCCC(=O)N[C@@H](CCCCN=C(N)N)C(=O)NCC(=O)N[C@@H](CC(=O)O)C(=O)N[C@@H](Cc2c[nH]c3ccccc23)C(=O)N2CCC[C@H]2C(=O)N1	1.6%	.	.	22.0%	?	?
COc1cc(Cl)ccc1OCc1cc(C(=O)NCC(C)(C)N2CCOCC2)no1	-9.5%	?	4.4	6.7%	-10.3%	-25.2%
Cc1cccc(-c2nc(S(=O)(=O)c3ccccc3)c(N3CCN(c4ccccc4)CC3)o2)c1	.	.	.	.	7.31µM*	18.4µM*

High-throughput results deposited in PubChem by National Center for Advancing Translational Sciences (NCATS).
